From PubChem BioAssay AID624136 (Broad Institute, 2012) come the findings set out here.

Each structure is given as a SMILES string. About 75 (0.4%) of roughly 17,000 compounds were called active. This is one part of a sample in which actives are shown more often than they occur.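 Rule for the calls: active = compounds whose four printed spots each glow above background more than chance allows, each with a p-value under 7%; inactive = the rest.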

The subject of the test is mutant tumor protein p53 (GST-tagged), Homo sapiens. The experiment in a line: binders of human mutant p53, primary screen, biochemical, small molecule microarray, anti-GST fluorescence (AID 624136). The settings on record: small molecule microarray binding.
Turning to `C=CC(C)(O)CCC1(C)C2=C(C(OC(C)=O)C(OC(C)=O)C1C)C(C)(C)CCC2` (stereo not given), the result was inactive.

Regarding `C[C@H]1CN([C@@H](C)CO)C(=O)c2cccc(NS(=O)(=O)c3ccc(Cl)cc3)c2O[C@H]1CN(C)Cc1ccc2c(c1)OCO2`, the outcome was inactive. The entry for `C[C@@H]1CN([C@@H](C)CO)C(=O)Cc2cc(NC(=O)Nc3ccc(F)cc3)ccc2O[C@@H]1CN(C)C(=O)NC1CCCCC1` is “inactive”; for `COc1ccc(NC(=O)Nc2cccc3c2O[C@@H](CN(C)Cc2ccncc2)[C@H](C)CN([C@H](C)CO)C3=O)cc1` it is “inactive”; for `C[C@@H]1CN([C@H](C)CO)C(=O)c2cc(NC(=O)NC3CCCCC3)ccc2O[C@H]1CN(C)C(=O)Nc1ccccc1` it is “inactive”. The entry for `CC(C)NC(=O)Nc1ccc2c(c1)C(=O)N([C@@H](C)CO)C[C@H](C)[C@H](CN(C)C(=O)Nc1ccc(F)cc1)OCCCC[C@@H](C)O2` is “inactive”. The entry for `Cc1noc(C)c1NC(=O)Nc1cccc2c1O[C@@H](CN(C)Cc1ccc(C(F)(F)F)cc1)[C@@H](C)CN([C@@H](C)CO)C2=O` is “inactive”. On to `N#Cc1c(-c2ccccc2)cc(-c2ccccc2)nc1SCC(=O)O`, for which the compound was classed as inactive. In the case of `Cc1ccc(C(=O)C2C(=O)C(=O)N(Cc3cccnc3)C2c2ccc(Cl)c(Cl)c2)o1` (stereo not given), the compound was called inactive. The entry for `Cc1noc(C)c1S(=O)(=O)N(C)C[C@@H]1Oc2ccc(NC(=O)C3CC3)cc2CC(=O)N([C@@H](C)CO)C[C@@H]1C` is “inactive”; for `C[C@H](CO)N1C[C@H](C)[C@H](CN(C)C(=O)Nc2ccc3c(c2)OCO3)Oc2ncc(Br)cc2C1=O` it is “inactive”; for `O=C(OCC1OC(Oc2ccc(O)cc2COC(=O)C2(O)C(O)CCC(O)C2O)C(O)C(O)C1O)c1ccccc1` (stereo not given) it is “inactive”. The entry for `Cc1noc(C)c1NC(=O)N(C)C[C@@H]1Oc2ccc(NC(=O)CCN3CCOCC3)cc2CC(=O)N([C@H](C)CO)C[C@@H]1C` is “inactive”; for `O=c1cc(CSc2nnnn2-c2ccccc2)[nH]c(=S)[nH]1` it is “inactive”; for `C[C@@H]1CN([C@@H](C)CO)C(=O)c2cc(NS(=O)(=O)c3ccccc3)ccc2O[C@@H](C)CCCCO[C@H]1CN(C)S(=O)(=O)c1cccs1` it is “inactive”.

For the compound `COc1cc(C(C)=O)ccc1OCC(O)Cn1nc(C)cc1C` (stereo not given), the compound was classed as inactive. Turning to `C[C@@H]1CCCCO[C@H](CN(C)Cc2ccccc2)[C@@H](C)CN([C@H](C)CO)C(=O)c2cc(NS(=O)(=O)c3ccc(Cl)cc3)ccc2O1`, the compound was classed as inactive.

Regarding `Cc1noc(C)c1S(=O)(=O)Nc1ccc2c(c1)C(=O)N([C@@H](C)CO)C[C@@H](C)[C@@H](CN(C)Cc1ccccc1)OCCCC[C@H](C)O2`, the compound was called inactive. In the case of `O=C(C1=C[C@H](c2ccc(C(F)(F)F)cc2)C[C@H](OCc2ccc(CO)cc2)O1)N1CCN(Cc2ccccc2)CC1`, the outcome was inactive. On to `C[C@H](CO)N1C[C@H](C)[C@H](CN(C)C)Oc2ncc(C#Cc3ccc(F)cc3)cc2C1=O`, for which the result was inactive. For the compound `CCC(=O)O[C@]1(C(=O)CCl)[C@@H](C)CC2C3CCC4=CC(=O)C=C[C@]4(C)[C@@]3(F)[C@@H](O)C[C@@]21C` (stereo not given in full), the compound was called inactive. For the compound `CC(=O)CC(=O)N1C(=O)N(C)[C@@]2(C)Oc3ccccc3[C@@H]1[C@H]2COC(=O)c1ccccc1`, the compound was called inactive.

Take `COc1ccc(NC(=O)Nc2cccc3c2O[C@@H](CN(C)S(=O)(=O)c2cn(C)cn2)[C@H](C)CN([C@@H](C)CO)C3=O)cc1`: the call was inactive.

With `CNC[C@H]1Oc2ccc(NC(=O)Nc3ccc4c(c3)OCO4)cc2CC(=O)N([C@H](C)CO)C[C@H]1C`, the outcome was inactive. The entry for `COc1ccc(-c2cc(C(=O)N3CCCC3C(=O)O)c(C)o2)cc1OC` (stereo not given) is “inactive”.
